# TGFb inhibitor: qHTS for Inhibitors of TGF-b; AID 588855, 2011; 410,000 tested, 1.2% active; Potency, µM (doses to about 46.1 µM), inactives show at the highest dose activity, negative = inhibition, usual class: inhibitors; HepG2 CAGA-GFP TGF-b/SMAD3 reporter, GFP fluorescence, 18 h; TGF-beta stimulated, 500 pg/mL final; further: on the % scale 0 is the no-effect control and ±100 the full control effect; nearly all actives have a fitted effect of over 65% in size
#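 Smad-responsive CAGA-GFP expression was quantified in HEPG2 cells exposed to compounds and 500 pg/mL final TGF-beta for 18 h at 37 degrees C; unstimulated wells defined full inhibition.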
# HT1080NT lethal: qHTS for induction of synthetic lethality in tumor cells producing 2HG: qHTS for the HT-1080-NT fibrosarcoma cell line. HT-1080-NT fibrosarcoma viability, CellTiter-Glo ATP luminescence, 48 h. Potency, µM (top dose mostly 46.1 µM), for the others: top-dose activity, negative = less viability, actives largely listed as cytotoxic. 360,000 tested, 1.6% active. AID 686970, 2013;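 further: NT is the 2HG producing partner of a matched IDH1 knockdown line; 0% = DMSO-treated cells and -100% = media-only wells without cells; nearly all actives have a fitted effect of over 55% in size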
#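 Fibrosarcoma NT cells, 750 per well in 5% FBS RPMI, were exposed to compound for 48 hours. Viability: CellTiter-Glo luminescence.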
# ATXN2 expr inh: Primary qHTS for Inhibitors of ATXN expression; AID 1745845, 2022; Potency, µM (top dose mostly 57 µM), for the others: at the highest dose activity change, negative = inhibition, hits mostly inhibitors; 360,000 tested, 0.72% active; HEK-293 ATXN2-luciferase reporter, luminescence, 24 h; further: on the % scale 0 is the no-effect control and ±100 the full control effect; nearly all actives have a fitted effect of over 55% in size
#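 qHTS (up to 57 uM final) was run with 24 h compound exposure of reporter cells at 37 °C. Each well was multiplexed: SteadyGlo luminescence measured ATXN2-luciferase expression after a fluorogenic Gly-Phe-AFC viability readout (25 uM final).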
# HT1080 IDH1KD tx: qHTS for induction of synthetic lethality in tumor cells producing 2HG: qHTS for the HT-1080-IDH1KD cell line; Potency, µM (series often up to 46.1 µM), for inactives: top-dose activity, negative = toxicity, actives largely listed as cytotoxic; HT-1080 IDH1 knockdown viability, ATP luminescence, 48 h; 360,000 tested, 2% active;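 further: 0% = DMSO wells and -100% = cell-free medium wells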
#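 % activity derives from luminescence (CellTiter-Glo), normalised to DMSO and no-cell wells. HT-1080-IDH1KD cells, 750/well, had 48 h compound exposure at 37 °C.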
# HepG2 viability: qHTS for Inhibitors of TGF-b: Cytotox Counterscreen. HepG2 CAGA-GFP viability, ATP luminescence, 18 h. Potency, µM (titrated, usually from 46.1 µM), for inactives: top-dose activity change, negative = cytotoxicity, most hits filed as cytotoxic. 410,000 tested, 0.76% active. AID 588856, 2011
#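 CellTiter-Glo luminescence gave cytotoxicity after 18 hours at 37 degrees C. The cells were HepG2 CAGA-GFP in 1% FBS DMEM, stimulated with 500 pg/mL TGF-beta after compound addition. %Activity was normalised to no-cell wells (complete cell-killing) and DMSO (no toxicity), and curves were fitted and classified.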
# S2 tox: Viability Counterscreen for Primary qHTS for Inhibitors of ATXN expression; AID 651635, 2014; Potency, µM (doses to about 56.7 µM), hits mostly cytotoxic; 400,000 tested, 0.49% active; S2 cells (HEK-293 line with an ATXN2-luciferase reporter) viability, CellTiter-Fluor protease fluorescence, 24 h; further: nearly all actives have a fitted effect of over 40% in size
# Starred values were filed as active, the others as inactive; i = inactive; ? = inconclusive; · = no result shown; ! = repeats disagree. Sampled rows, rich in hits. Any-hit rate of the full collection: about 3.8%. The call rests on the fitted dose curve; in most records, active means well fitted curve in the direction sought with a large enough effect; inconclusive means small, poorly fitted or top-dose-only effect, or another doubt; inactive means no such curve, though single readings can be large; an effect the other way counts as inactive or inconclusive. Potency means the concentration at half of the fitted maximal effect.
SMILES,TGFb inhibitor,HT1080NT lethal,ATXN2 expr inh,HT1080 IDH1KD tx,HepG2 viability,S2 tox
CCCCN(C)CC(O)Cn1cc(/C=C/C(=O)c2ccc(OC)c(OC)c2)c2ccccc21 (configuration not stated),?,·,22µM*,·,-98%,·
COc1cc(OC)c(OC)cc1CN1CCC(n2cc(C(=O)N3CCCCC3)nn2)CC1,·,·,·,·,·,i
CCC(C)c1ccc(C(C)NC(=S)NC2CCCCC2)cc1 (configuration not stated),?,?,?,23µM*,-14%,i
CCc1ccc(NC(=O)CSc2nc3ccccc3c(=O)n2CCCN2CCC(C)CC2)cc1,-7%,?,-34%,21µM*,-15%,i
COc1ccc(C2=NC3(CCCCCC3)N(CC(=O)Nc3ccc(C)c(C)c3)C2=O)cc1,·,·,·,·,5%,·
C[C@H](CO)N1C[C@H](C)[C@@H](CN(C)Cc2ccc(Cl)c(Cl)c2)Oc2c(NC(=O)CCC(F)(F)F)cccc2C1=O,13µM*,-24%,?,-14%,-92%,?
CCNc1nc(NCC)n2c(SC(C(=O)Nc3cc(Cl)cc(Cl)c3)c3ccccc3)nnc2n1 (configuration not stated),-3%,0%,25µM*,1%,-10%,·
Nc1ccc(C(Cc2ccnc3ccccc23)Cc2ccnc3ccccc23)cc1,-11%,·,·,·,-27%,·
COc1ccc(NC(=S)Nc2ccc(C)c(Cl)c2)cc1OC,-17%,-10%,-4%,12%,7%,i
CCCCc1ccc(-n2nc3cc(C)c(NC(=O)c4ccc(C#N)cc4F)cc3n2)cc1,-6%,·,-1%,·,17%,i
CCCN1C=CC(=C2C(=O)c3ccccc3C2=O)C=C1,5%,5.6µM*,?,11µM*,7.1µM*,?
Cc1ccc(NC(=O)CSc2nc3ccccc3c(=O)n2CCCN2CCCCC2)cc1C,?,-14%,?,?,18µM*,·
COc1ccc(CN(C(=S)Nc2ccccc2)C2CC(=O)N(c3ccc(Cl)cc3)C2=O)cc1 (configuration not stated),?,12µM*,-17%,?,1%,i
Cc1ccc(-c2c(CN3CCN(c4cc(Cl)ccc4C)CC3)csc2C)cc1,?,·,·,·,-16%,·
Nc1nc(=O)n(C2CC(O)C(CO)O2)cc1Cl (configuration not stated),-5%,?,5%,6%,-2%,i
COc1ccc(Cl)cc1NC(=O)c1nnn(CC(=O)Nc2ccc(OC)c(OC)c2)c1N,-3%,13%,·,13%,-3%,i
CCN1CCN(Cc2ccc(NC(=O)c3ccc(C)c(NC(=O)c4ccnnc4)c3)cc2C(F)(F)F)CC1,-22%,6%,4%,4%,10%,i
Cc1ccccc1OCCCCn1c(CCNC(=O)C(C)(C)C)nc2ccccc21,16µM*,·,?,·,-86%,?
CCOC(=O)C1=C(C)N=c2s/c(=C/c3cccc([N+](=O)[O-])c3O)c(=O)n2C1c1ccc(OC)cc1OC (configuration not stated),7%,0%,-32%,1%,-8%,13µM*
Cc1ccc(-n2nc(C)c(NC(=O)CCl)c2C)cc1C,?,?,?,?,-68%,·
CCOC(=O)c1cccnc1SCC(=O)Nc1ccc(C)cc1C,2%,·,·,·,-10%,·
CSc1ccccc1CNc1nc(NCC2CC2)nc2ccsc12,16µM*,18µM*,?,21µM*,11µM*,14µM*
Cc1cccc(Nc2nc(NCc3ccco3)c3ccccc3n2)c1,?,?,25µM*,18µM*,10µM*,·

# Screening data deposited in PubChem BioAssay by National Center for Advancing Translational Sciences (NCATS).
